Results from PubChem BioAssay.
The other results are listed elsewhere or left out. Results filed as inconclusive are left out. Calls of active or inactive are those of the source.

Legend:
[1] = molecular target: Solute carrier family 12 member 5 (Homo sapiens) (UniProt Q9H2X9); assay: KCC2 modulators in sodium-free buffer, confirmation, cell-based, HEK293 KCC2, thallium flux, secondary assay (AID 1713;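 active = thallium flux slope above the same plate's solvent-only control mean plus 3 SD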); details: FluoZin2 fluorescence, at 10 µM, stronger effect = higher value
PubChem AID 1714 = details: HEK293-KCC2 + bumetanide/ouabain, thallium flux FluoZin2; at 10 µM; stronger effect = higher value
[2] = molecular target: Solute carrier family 12 member 5 (Homo sapiens) (UniProt Q9H2X9); assay: KCC2 modulators without ouabain present, confirmation, cell-based, HEK293 KCC2, thallium flux, FluoZin2, secondary assay 2 (AID 1715); details: HEK293-KCC2, thallium flux FluoZin2 fluorescence; at 10 µM; actives lie on both sides; F/F0 rise rate, 10–20 s post-thallium;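 also: raw slope with 0.1% DMSO as baseline and bumetanide as block control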
[3] = thallium flux modulation in parental HEK cells, confirmation, counter-screen for KCC2 modulator project, cell-based, counterscreen 1 (AID 1716;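 active = thallium flux rate significantly above the same plate's solvent-only control wells, beyond their mean plus 3 SD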); details: HEK293 parental cells, thallium flux FluoZin2, ouabain; at 10 µM; baseline-ratio fluorescence slope, 10–20 s after thallium
[4] = molecular target: Solute carrier family 12 member 5 (Homo sapiens) (UniProt Q9H2X9); assay: KCC2 inhibitors and activators, ouabain retest, confirmation, HEK-KCC2 cells (AID 1717;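 active = thallium flux slope beyond 3 SD from same-plate DMSO control mean in most replicates, usually higher, sometimes lower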;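 also: slope of initial-normalized fluorescence between seconds 10 and 20 after thallium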); details: HEK293-KCC2, thallium flux FluoZin2 fluorescence, at 10 µM, bidirectional: low = inhibitor, high = activator
[5] = native HEK Tl+ uptake effects, second counter-screen – HEK cells, counterscreen 2, counter-screen for KCC2 modulator project, confirmation (AID 1718;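 active = thallium flux slope above the same plate's solvent-control mean plus 3 SD in both duplicate wells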;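 also: run without ouabain in cells lacking the KCC2 cotransporter; slope of fluorescence scaled to its starting value between 10 and 20 s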); details: HEK293 parental, thallium flux FluoZin-2 fluorescence slope; at 10 µM
[6] = inhibitors of TNFa-induced NFkB p65 translocation, primary screen, imaging, HUVEC, MLSMR starter and 10KST1 sets (AID 438;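 active = inhibition above 20% together with a positive visual image hit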;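 also: compound added about 3h40 before a 20 min TNFalpha stimulation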;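 as to inhibition: signal is the nuclear over cytoplasmic p65 intensity ratio per well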); details: HUVEC TNFa-induced p65 nuclear translocation; cell count: measured here: nuclei count (cytotoxicity indicator), at 2.08 µM; inhibition: at 2 µM, stronger effect = higher value, 0% TNFa-plus-vehicle, 100% no-TNFa wells
[7] = inhibitors of mutant huntingtin aggregation, primary screen, imaging, exon1htt(103Q)mCFP cells, high-content imaging (AID 483;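 active = visual image review flags a hit and inhibition of aggregation exceeds 20%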;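 also: compound exposure lasted 3 days before fixation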;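 as to nuclei count: percent of the per-plate median nuclei count of sample wells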); details: exon1htt(103Q)mCFP cell line, aggregate imaging, at 2 µM; inhibition of aggregation: stronger effect = higher value; nuclei count: measured here: cell count, toxicity
[8] = inhibitors of E-selectin induction by TNFa, primary screen, imaging, HUVEC, immunofluorescence, MLSMR starter and 10KST1 sets (AID 487;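 active = visually confirmed hit in the image check and inhibition above 20%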;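 as to inhibition: signal is fraction of cell area covered by stained E-selectin grains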;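 as to nuclei count: 100% = median nuclei count of all wells on the same plate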); details: HUVEC TNFalpha-induced E-selectin immunofluorescence imaging, at 2 µM; inhibition: stronger effect = higher value; nuclei count: measured here: cell number, toxicity
[9] = DUSP6 inhibitors restoring Erk phosphorylation by chemical complementation, primary imaging in DUSP6-transfected HeLa (AID 609;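 active = compounds giving at least 50% inhibition in the cell-based MKP-3 phosphatase rescue imaging test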;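 as to inhibition: phospho-Erk level distribution per well compared with pooled transfected vehicle control wells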); details: HeLa MKP-3 transfected, phospho-Erk imaging KS statistic, at 10 µM, cells stimulated with TPA for 15 min
[10] = molecular target: Dual specificity protein phosphatase 6 (Homo sapiens) (UniProt Q16828); assay: as above; details: HeLa MKP-3 transfected, phospho-Erk imaging KS statistic; at 10 µM; stronger effect = higher value; cells stimulated with TPA for 15 min
[11] = molecular target: Voltage-gated potassium channel subunit beta-2 (Rattus norvegicus) (UniProt P62483); assay: KvBeta enzyme negative modulators, primary screen, biochemical, NADPH fluorescence (AID 622;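 active = fluorescence slope higher than the sample average by over 3 SD, cut at about -0.22 in these data, passing the limit was not always enough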;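 also: slope of raw intensity against log time taken from 70 to 1610 s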); details: recombinant KvBeta, 4-cyanobenzaldehyde reduction, at 10 µM, stronger effect = higher value
[12] = molecular target: Voltage-gated potassium channel subunit beta-2 (Rattus norvegicus) (UniProt P62483); assay: KvBeta positive modulators, primary screen, biochemical, NADPH fluorescence (AID 623;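 active = NADPH fluorescence slope more negative than the mean of all samples by about 3 SD, 99.7% confidence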;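 also: fluorescence intensity change per second fitted from 20 to 320 s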); details: Recombinant KvBeta, NADPH fluorescence decrease slope, 10 min; at 10 µM; stronger effect = lower value
[13] = molecular target: Muscarinic acetylcholine receptor M4 (Homo sapiens) (UniProt P08173); assay: compounds altering M4/GIRK thallium flux, either direction, primary screen, M4 allosteric agonist project, cell-based, HEK293 M4/GIRK, BTC-AM (AID 625;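 active = fluorescence slope after compound addition differing from the mean of all tested samples at 99.7% confidence, mostly higher but some lower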;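 also: thallium influx through GIRK channels coupled to M4 in HEK293 cells with BTC-AM dye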); details: at 10 µM, actives lie on both sides
[14] = inhibitors of larval lipid processing in zebrafish, primary screen, whole organism, PED6 fluorescence, gall bladder and intestine (AID 686;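 active = a full or partial loss of lipid-probe fluorescence in the fish gall bladder, intestine or both, judged by eye; inactive = no fluorescence loss, or compound toxic to the fish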;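 also: larvae 5 to 7 days old with five fish per well; signal comes from phospholipase A2 cleavage of quenched PED6 carried via bile; overnight exposure to compound and PED6 before scoring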); details: Zebrafish larvae PED6 lipid processing, fluorescence scoring; screened at 20 µM (by protocol)
[15] = inhibitors of Chlamydomonas gravitaxis, primary screen, whole organism, Chlamydomonas reinhardtii, WT vs cilia-less mutant, absorbance, 96-well (AID 463189;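 active = inhibition at or above 50% relative to wild type and mutant plate controls; inactive = inhibition below 50%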;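 also: 0% = wild type cc124 cells in DMSO and 100% = ciliumless bld1 mutant cells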); details: OD600 absorbance, 2 days, at 10 µM, stronger effect = higher value
[16] = inhibitors of Sendai virus-induced IRF3 signaling, primary screen, TLR/RLR signaling modifier project, cell-based, Sendai virus stimulus, luciferase, 10K MLSCN set (AID 602276;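 active = inhibition at or above 50% at 10 µM; inactive = inhibition below 50%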;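 also: firefly luciferase from ISG56 promoter only with Renilla not read in this screen; 0% = Sendai virus plus DMSO and 100% = medium plus DMSO without virus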); details: HEK293 RL24 IRF3 luciferase reporter, at 10 µM, stronger effect = higher value
[17] = inhibitors of poly I:C-induced TLR3 signaling, primary screen, cell-based, poly I:C stimulus, luciferase, 10K MLSCN set (AID 602277;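 active = inhibition of the reporter signal at or above 50%; inactive = inhibition below 50%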); details: HEK293-TLR3 RL24 IRF3 luciferase reporter, at 10 µM, stronger effect = higher value

Chain of Solute carrier family 12 member 5 (Homo sapiens) (Q9H2X9 whole entry, looked up): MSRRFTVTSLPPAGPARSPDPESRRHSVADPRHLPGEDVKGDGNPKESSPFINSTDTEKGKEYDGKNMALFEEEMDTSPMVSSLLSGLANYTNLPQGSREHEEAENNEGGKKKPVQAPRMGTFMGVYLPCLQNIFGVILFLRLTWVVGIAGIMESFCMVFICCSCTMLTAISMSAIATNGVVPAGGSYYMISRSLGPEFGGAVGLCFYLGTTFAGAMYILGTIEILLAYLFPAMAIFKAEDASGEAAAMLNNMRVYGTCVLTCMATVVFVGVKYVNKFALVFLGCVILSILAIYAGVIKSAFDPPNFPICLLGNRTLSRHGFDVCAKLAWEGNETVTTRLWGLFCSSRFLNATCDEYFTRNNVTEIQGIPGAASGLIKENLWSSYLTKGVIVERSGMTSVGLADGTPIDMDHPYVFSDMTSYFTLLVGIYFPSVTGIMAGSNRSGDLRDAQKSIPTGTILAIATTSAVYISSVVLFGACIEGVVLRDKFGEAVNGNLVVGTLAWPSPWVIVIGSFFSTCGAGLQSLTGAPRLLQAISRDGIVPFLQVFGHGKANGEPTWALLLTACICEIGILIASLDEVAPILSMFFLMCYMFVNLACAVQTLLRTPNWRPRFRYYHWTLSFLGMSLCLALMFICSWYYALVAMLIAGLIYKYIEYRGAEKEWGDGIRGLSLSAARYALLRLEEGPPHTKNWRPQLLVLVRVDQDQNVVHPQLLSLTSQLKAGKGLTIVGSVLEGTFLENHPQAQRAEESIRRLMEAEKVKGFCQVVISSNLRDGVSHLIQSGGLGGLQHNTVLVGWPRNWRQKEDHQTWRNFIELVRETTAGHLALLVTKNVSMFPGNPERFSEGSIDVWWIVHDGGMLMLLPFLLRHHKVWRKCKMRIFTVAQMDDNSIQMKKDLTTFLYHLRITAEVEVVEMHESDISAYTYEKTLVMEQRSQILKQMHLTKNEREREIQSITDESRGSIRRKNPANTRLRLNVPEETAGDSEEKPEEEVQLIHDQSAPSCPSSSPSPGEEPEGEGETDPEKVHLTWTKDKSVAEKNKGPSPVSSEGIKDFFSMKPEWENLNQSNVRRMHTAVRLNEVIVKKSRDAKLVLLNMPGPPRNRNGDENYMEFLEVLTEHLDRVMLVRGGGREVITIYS
Chain of Voltage-gated potassium channel subunit beta-2 (Rattus norvegicus) (P62483 whole entry, looked up): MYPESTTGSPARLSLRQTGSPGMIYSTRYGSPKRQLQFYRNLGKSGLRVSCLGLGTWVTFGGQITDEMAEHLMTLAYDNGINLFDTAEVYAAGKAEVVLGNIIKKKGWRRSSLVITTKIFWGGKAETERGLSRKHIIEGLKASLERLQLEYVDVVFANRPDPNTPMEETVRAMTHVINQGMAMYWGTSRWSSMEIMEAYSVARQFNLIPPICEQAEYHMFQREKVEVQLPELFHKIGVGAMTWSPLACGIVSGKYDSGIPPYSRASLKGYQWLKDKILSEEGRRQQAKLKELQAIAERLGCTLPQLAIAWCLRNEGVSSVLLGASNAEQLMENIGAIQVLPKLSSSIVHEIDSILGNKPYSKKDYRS
Chain of Dual specificity protein phosphatase 6 (Homo sapiens) (Q16828 whole entry, looked up): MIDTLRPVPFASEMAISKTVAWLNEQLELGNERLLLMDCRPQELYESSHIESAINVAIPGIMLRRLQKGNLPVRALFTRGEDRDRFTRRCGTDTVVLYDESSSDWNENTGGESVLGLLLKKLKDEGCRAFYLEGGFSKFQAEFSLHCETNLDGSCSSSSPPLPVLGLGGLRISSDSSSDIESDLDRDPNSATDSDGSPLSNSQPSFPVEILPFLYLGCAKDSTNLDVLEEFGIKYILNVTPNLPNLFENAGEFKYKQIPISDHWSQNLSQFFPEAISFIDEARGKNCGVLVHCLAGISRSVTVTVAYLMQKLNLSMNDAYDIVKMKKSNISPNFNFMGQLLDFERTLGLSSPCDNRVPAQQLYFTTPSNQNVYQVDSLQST
Chain of Muscarinic acetylcholine receptor M4 (Homo sapiens) (P08173 whole entry, looked up): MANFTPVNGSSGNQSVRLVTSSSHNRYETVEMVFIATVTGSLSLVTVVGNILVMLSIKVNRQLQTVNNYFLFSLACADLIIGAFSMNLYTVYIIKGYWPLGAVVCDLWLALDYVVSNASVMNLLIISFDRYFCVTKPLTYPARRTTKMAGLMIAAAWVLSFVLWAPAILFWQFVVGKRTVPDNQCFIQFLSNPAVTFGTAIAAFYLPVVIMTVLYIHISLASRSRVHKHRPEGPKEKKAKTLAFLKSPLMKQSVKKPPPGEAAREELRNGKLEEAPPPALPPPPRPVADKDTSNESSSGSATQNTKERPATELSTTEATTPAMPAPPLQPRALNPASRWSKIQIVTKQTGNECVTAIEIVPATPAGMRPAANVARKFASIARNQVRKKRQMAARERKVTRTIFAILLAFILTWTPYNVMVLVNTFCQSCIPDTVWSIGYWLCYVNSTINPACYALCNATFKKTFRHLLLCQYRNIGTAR

O=c1oc2ccccc2cc1-c1cn(-c2ccccc2)c(=S)[nH]1
inactive: normalised thallium flux (F/F0 slope) [1] 0.00633 | normalized thallium flux [2] 0.0319
active: normalized thallium flux (PubChem AID 1714) 0.0198 | thallium flux rate (normalised fluorescence) [3] 0.0191 | raw Tl+ flux slope (below DMSO = inhibition, above = activation) [4] 0.0289 | thallium flux slope [5] 0.0141

CCOc1cccc(/C=N/N2C(=O)CSC2=S)c1O
inactive: normalised thallium flux (F/F0 slope) [1] 0.00656 | normalized thallium flux [2] 0.0319
active: normalized thallium flux (PubChem AID 1714) 0.0152 | thallium flux rate (normalised fluorescence) [3] 0.0178 | thallium flux slope [5] 0.0167

CCOc1ccc(NC(=O)CN(C)CC(=O)Nc2cccc(Cl)c2C)cc1OCC
inactive: normalised thallium flux (F/F0 slope) [1] 0.00801 | normalized thallium flux (PubChem AID 1714) 0.00595 | normalized thallium flux [2] 0.0338 | thallium flux rate (normalised fluorescence) [3] 0.00749 | raw Tl+ flux slope (below DMSO = inhibition, above = activation) [4] 0.0213 | thallium flux slope [5] 0.0107

CCNCc1cc2cc(C)ccc2[nH]c1=O
0.581: z-score ([9]; measured here: cell density z-score)
132%: nuclei count [8]
-1.49: z-score ([9]; measured here: nuclear c-Myc green intensity z-score)
-1.38: z-score ([9]; measured here: nuclear pErk red intensity z-score, stronger effect = higher value)
118%: nuclei count [7]
596: cell count [6]
inactive: inhibition [6] -5.2% | inhibition of aggregation [7] 1.8% | inhibition [8] -107% | inhibition [10] 2.71% | fluorescence slope [11] -0.515 | NADPH fluorescence slope [12] -4.8e-05 | fluorescence slope [13] 0.00569 | outcome [14] | normalised thallium flux (F/F0 slope) [1] 0.00875 | normalized thallium flux (PubChem AID 1714) 0.00485 | normalized thallium flux [2] 0.034 | thallium flux rate (normalised fluorescence) [3] 0.00817 | raw Tl+ flux slope (below DMSO = inhibition, above = activation) [4] 0.0185 | thallium flux slope [5] 0.0111 | inhibition [15] 9.6% | inhibition [16] 3.24% | inhibition [17] 16.9%

O=C(COC(=O)c1cc([N+](=O)[O-])ccc1NCc1ccccc1)NC1CCCCC1
active: normalized thallium flux [2] 0.0252 | raw Tl+ flux slope (below DMSO = inhibition, above = activation) [4] 0.0168
inactive: normalised thallium flux (F/F0 slope) [1] 0.00664 | normalized thallium flux (PubChem AID 1714) 0.00478 | thallium flux rate (normalised fluorescence) [3] 0.00762 | thallium flux slope [5] 0.0115

CC(C)n1cnc2c(Nc3cccc(Cl)c3)nc(N(CCO)CCCO)nc21
active: normalized thallium flux [2] 0.0232
inactive: normalised thallium flux (F/F0 slope) [1] 0.00575 | normalized thallium flux (PubChem AID 1714) 0.00472 | thallium flux rate (normalised fluorescence) [3] 0.0075 | thallium flux slope [5] 0.0113

COc1ccc(C(=O)NC2(C(F)(F)F)NC(=O)N(CCCc3ccccc3)C2=O)c(OC)c1OC (centres undefined)
inactive: normalised thallium flux (F/F0 slope) [1] 0.00692 | normalized thallium flux (PubChem AID 1714) 0.00586 | normalized thallium flux [2] 0.0307 | thallium flux rate (normalised fluorescence) [3] 0.00683 | thallium flux slope [5] 0.0109
active: raw Tl+ flux slope (below DMSO = inhibition, above = activation) [4] 0.0134

CCOc1ccccc1C1CC(c2ccc(Cl)cc2)Nc2nc(N)nn21 (centres undefined)
inactive: normalised thallium flux (F/F0 slope) [1] 0.0061 | normalized thallium flux (PubChem AID 1714) 0.00475 | normalized thallium flux [2] 0.0277 | thallium flux rate (normalised fluorescence) [3] 0.00745 | raw Tl+ flux slope (below DMSO = inhibition, above = activation) [4] 0.0177 | thallium flux slope [5] 0.00975

O=C(Nc1nc2c(F)cc(F)cc2s1)C1COc2ccccc2O1 (centres undefined)
inactive: normalized thallium flux [2] 0.0398
active: normalised thallium flux (F/F0 slope) [1] 0.017 | normalized thallium flux (PubChem AID 1714) 0.0963 | thallium flux rate (normalised fluorescence) [3] 0.0378 | raw Tl+ flux slope (below DMSO = inhibition, above = activation) [4] 0.0383 | thallium flux slope [5] 0.0155

COc1ccc(-c2cn(-c3ccc(OC)cc3)c(=S)[nH]2)cc1
active: normalized thallium flux (PubChem AID 1714) 0.0216 | thallium flux rate (normalised fluorescence) [3] 0.0163 | thallium flux slope [5] 0.0135
inactive: normalised thallium flux (F/F0 slope) [1] 0.00623 | normalized thallium flux [2] 0.0299

c1ccc2c(C[n+]3csc4ccccc43)cccc2c1
active: normalized thallium flux (PubChem AID 1714) 0.0261 | normalized thallium flux [2] 0.0399 | thallium flux rate (normalised fluorescence) [3] 0.0169 | raw Tl+ flux slope (below DMSO = inhibition, above = activation) [4] 0.0315 | thallium flux slope [5] 0.0219
inactive: normalised thallium flux (F/F0 slope) [1] 0.0079

O=C(N/N=C/c1ccc(Br)o1)c1cncc(Br)c1
active: normalised thallium flux (F/F0 slope) [1] 0.0115 | normalized thallium flux (PubChem AID 1714) 0.0326 | thallium flux rate (normalised fluorescence) [3] 0.0124 | thallium flux slope [5] 0.0107
inactive: normalized thallium flux [2] 0.0307

CN(C)CCn1c(=S)[nH]c2ccc(Cl)cc2c1=O
inactive: normalised thallium flux (F/F0 slope) [1] 0.00617 | normalized thallium flux [2] 0.0337
active: normalized thallium flux (PubChem AID 1714) 0.0089 | thallium flux rate (normalised fluorescence) [3] 0.0128 | thallium flux slope [5] 0.0165

CCn1c(SCc2ccccc2)nc2c(c1=O)SCC2
inactive: normalised thallium flux (F/F0 slope) [1] 0.00954 | normalized thallium flux (PubChem AID 1714) 0.00493 | normalized thallium flux [2] 0.0352 | raw Tl+ flux slope (below DMSO = inhibition, above = activation) [4] 0.0198 | thallium flux slope [5] 0.00988
active: thallium flux rate (normalised fluorescence) [3] 0.00537

Cc1ccc(Nc2nnc(SCC(=O)c3cc4ccccc4o3)s2)cc1C
inactive: normalised thallium flux (F/F0 slope) [1] 0.00887 | normalized thallium flux (PubChem AID 1714) 0.00668 | thallium flux rate (normalised fluorescence) [3] 0.00694 | thallium flux slope [5] 0.00899
active: normalized thallium flux [2] 0.0195 | raw Tl+ flux slope (below DMSO = inhibition, above = activation) [4] 0.00819

O=C(Cn1cnc2c(nnn2Cc2ccc(F)cc2)c1=O)NCc1ccc2c(c1)OCO2
inactive: normalised thallium flux (F/F0 slope) [1] 0.0157 | normalized thallium flux (PubChem AID 1714) 0.00497 | thallium flux rate (normalised fluorescence) [3] 0.00772 | raw Tl+ flux slope (below DMSO = inhibition, above = activation) [4] 0.0137 | thallium flux slope [5] 0.0107
active: normalized thallium flux [2] 0.0238

Cc1cccc(-n2c(SCC(N)=O)nc3c(c2=O)C2(CCCCC2)Cc2ccccc2-3)c1
active: normalized thallium flux (PubChem AID 1714) 0.017 | thallium flux rate (normalised fluorescence) [3] 0.0115 | thallium flux slope [5] 0.0138
inactive: normalised thallium flux (F/F0 slope) [1] 0.00538 | normalized thallium flux [2] 0.032

S=c1ccc2ccccc2[nH]1
inactive: normalized thallium flux [2] 0.0335
active: normalised thallium flux (F/F0 slope) [1] 0.0228 | normalized thallium flux (PubChem AID 1714) 0.0237 | thallium flux rate (normalised fluorescence) [3] 0.0196 | raw Tl+ flux slope (below DMSO = inhibition, above = activation) [4] 0.0247 | thallium flux slope [5] 0.0209
